From PubChem BioAssay (NCI)
“And” between values parts separate entries of the source, which are not always exact repeats. Equal entries are not always repeated. This is part of a sample that, as a whole, favours compounds with a hit. Of some 83,000 tested, about 20% had one in any assay.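 Growth was measured after 48 h exposure to one concentration of compound in 96-well plates. Values under 10 count as active.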 The source made the active and inactive calls.

Experiments:
Test in all cases: NCI-60 one-dose screen, 48 h (100 = growth as untreated, 0 = no growth, -100 = all killed)
Conditions in all cases: 10 µM unless noted
DU-145 prostate = tested on: DU-145 prostate
K-562 leukemia = tested on: K-562 leukemia
MALME-3M melanoma = tested on: MALME-3M melanoma
MDA-MB-231 breast = tested on: MDA-MB-231 breast
RXF 393 renal = tested on: RXF 393 renal
SF-268 CNS = tested on: SF-268 CNS
SF-295 CNS = tested on: SF-295 CNS
SF-539 CNS = tested on: SF-539 CNS
UACC-257 melanoma = tested on: UACC-257 melanoma
M14 melanoma = tested on: M14 melanoma
HCT-15 colon = tested on: HCT-15 colon
HT29 colon = tested on: HT29 colon
SNB-75 CNS = tested on: SNB-75 CNS
SNB-19 CNS = tested on: SNB-19 CNS
U251 CNS = tested on: U251 CNS
PC-3 prostate = tested on: PC-3 prostate
SK-MEL-5 melanoma = tested on: SK-MEL-5 melanoma
UACC-62 melanoma = tested on: UACC-62 melanoma
SK-MEL-28 melanoma = tested on: SK-MEL-28 melanoma
LOX IMVI melanoma = tested on: LOX IMVI melanoma

Compound	growth (DU-145 prostate)	growth (K-562 leukemia)	growth (MALME-3M melanoma)	growth (MDA-MB-231 breast)	growth (RXF 393 renal)	growth (SF-268 CNS)	growth (SF-295 CNS)	growth (SF-539 CNS)	growth (UACC-257 melanoma)	growth (M14 melanoma)	growth (HCT-15 colon)	growth (HT29 colon)	growth (SNB-75 CNS)	growth (SNB-19 CNS)	growth (U251 CNS)	growth (PC-3 prostate)	growth (SK-MEL-5 melanoma)	growth (UACC-62 melanoma)	growth (SK-MEL-28 melanoma)	growth (LOX IMVI melanoma)
NC(N)=N/N=C/c1ccc([N+](=O)[O-])o1	91.5% (inactive)	94.6% (inactive)	68.1% (inactive)	105% (inactive)	95.7% (inactive)	90.3% (inactive)	93.4% (inactive)	104% (inactive)	67.1% (inactive)	99.1% (inactive)	68.1% (inactive)	33.2% (inactive)	106% (inactive)	99.9% (inactive)	80.8% (inactive)	90% (inactive)	90.4% (inactive)	92.9% (inactive)	114% (inactive)	–
NC(=O)/C=C/C(=O)c1c(Cl)cccc1Cl	-75.9% (active)	-19.2% (active)	-68.4% (active)	-79.1% (active)	-41.6% (active)	-57.3% (active)	81.9% (inactive)	-95.4% (active)	-81.7% (active)	-96.5% (active)	-61.2% (active)	-39.6% (active)	-99.5% (active)	9.41% (active)	-59.1% (active)	-96% (active)	-94.5% (active)	-71.1% (active)	-99.1% (active)	–
O=C1NC(=O)/C(=C/C=C/c2ccccc2)S1	50.3% (inactive)	31.1% (inactive)	60.2% (inactive)	82.5% (inactive)	66.3% (inactive)	31.8% (inactive)	14.3% (inactive)	-6.41% (active)	45.1% (inactive)	12.3% (inactive)	54.1% (inactive)	56.6% (inactive)	59.7% (inactive)	28.3% (inactive)	17.1% (inactive)	87.5% (inactive)	25% (inactive)	1.33% (active)	84.6% (inactive)	15.8% (inactive)
CCCCCC(CCCCC)C(=O)O	119% (inactive)	99.8% (inactive)	119% (inactive)	105% (inactive)	135% (inactive)	104% (inactive)	108% (inactive)	104% (inactive)	116% (inactive)	112% (inactive)	98.2% (inactive)	105% (inactive)	89.9% (inactive)	103% (inactive)	85.5% (inactive)	–	117% (inactive)	94.4% (inactive)	111% (inactive)	110% (inactive)
O=C1c2ccccc2C(=O)c2sc(Nc3ccc(Cl)cc3)nc21	-78.3% (active)	4.83% (active)	-79.6% (active)	6.43% (active)	17% (inactive)	42% (inactive)	98.4% (inactive)	2.24% (active)	-16% (active)	-2.34% (active)	-68.7% (active)	92.5% (inactive)	33.1% (inactive)	79.5% (inactive)	4.35% (active)	–	13% (inactive)	18.4% (inactive)	–	-85.8% (active)
Cc1ccnc(NC(c2ccccc2)c2ccc3cccnc3c2O)c1 (stereo not given)	47.8% (inactive)	21.4% (inactive)	62.4% (inactive)	48.5% (inactive)	66.9% (inactive)	34.7% (inactive)	26% (inactive)	24.7% (inactive)	41.7% (inactive)	36.8% (inactive)	27.9% (inactive)	43.1% (inactive)	52.2% (inactive)	40.3% (inactive)	20.4% (inactive)	35.3% (inactive)	39.4% (inactive)	26.3% (inactive)	47% (inactive)	–
N#CSCc1ccc(Cl)c(CSC#N)c1	16.4% (inactive)	15.2% (inactive)	63.7% (inactive)	45.4% (inactive)	5.61% (active)	36.4% (inactive)	70.7% (inactive)	15.2% (inactive)	83.1% (inactive)	9.39% (active)	18% (inactive)	6.14% (active)	25.4% (inactive)	61.5% (inactive)	61% (inactive)	25.5% (inactive)	19.8% (inactive)	57.3% (inactive)	68.6% (inactive)	19.9% (inactive)
CCC(CC)COC(=O)c1ccc(O)c(O)c1	73.4% (inactive)	102% (inactive)	54.8% (inactive)	48.9% (inactive)	65.7% (inactive)	57.8% (inactive)	90.1% (inactive)	34% (inactive)	86.4% (inactive)	86.1% (inactive)	49.2% (inactive)	96.8% (inactive)	75% (inactive)	74.6% (inactive)	50.9% (inactive)	33.8% (inactive)	83.3% (inactive)	76.8% (inactive)	95.1% (inactive)	69.2% (inactive)
Oc1c(Cl)cc(Cl)c2cccnc12	85.5% (inactive) and 71.2% (inactive)	24.4% (inactive) and 29% (inactive)	74.1% (inactive) and 91.3% (inactive)	95.1% (inactive) and 48.3% (inactive)	67.1% (inactive)	66.4% (inactive) and 54% (inactive)	30.3% (inactive) and 12.3% (inactive)	68.7% (inactive) and 34.3% (inactive)	82.4% (inactive)	63.7% (inactive) and 53% (inactive)	44.6% (inactive) and 30.1% (inactive)	63% (inactive) and 90.4% (inactive)	82.6% (inactive) and 46.2% (inactive)	57.4% (inactive) and 38.9% (inactive)	35.5% (inactive)	50.5% (inactive) and 30.9% (inactive)	33.2% (inactive) and 28.1% (inactive)	58.2% (inactive) and 49.3% (inactive)	83.2% (inactive) and 65.5% (inactive)	–
Nc1nc(N)c2nc(CNc3ccc(C(=O)NC(CCC(=O)O)C(=O)O)cc3)cnc2n1 (stereo not given)	28.2% (inactive) and 21.8% (inactive)	18.7% (inactive) and 32% (inactive)	47.8% (inactive) and 48.3% (inactive)	78.1% (inactive) and 60.1% (inactive)	48% (inactive) and 76.4% (inactive)	26.6% (inactive) and 27.3% (inactive)	26% (inactive) and 12.9% (inactive)	21.3% (inactive) and 18.4% (inactive)	57.8% (inactive) and 52.2% (inactive)	10.8% (inactive) and 9.2% (active)	27% (inactive) and 26% (inactive)	32.5% (inactive) and 18.5% (inactive)	64.3% (inactive) and 41.4% (inactive)	51% (inactive) and 44.4% (inactive)	37.9% (inactive) and 26.9% (inactive)	–	24.6% (inactive) and 23.9% (inactive)	25.3% (inactive) and 24.3% (inactive)	67% (inactive) and 96.9% (inactive)	12% (inactive) and 13.1% (inactive)
O=C1C=CC(=O)N1C1c2ccccc2-c2ccccc21	103% (inactive)	18.5% (inactive)	90.1% (inactive)	97.9% (inactive)	80.5% (inactive)	102% (inactive)	99.5% (inactive)	98.3% (inactive)	85.7% (inactive)	96.5% (inactive)	61.6% (inactive)	92.9% (inactive)	74.9% (inactive)	105% (inactive)	92.8% (inactive)	–	105% (inactive)	102% (inactive)	104% (inactive)	93.9% (inactive)
O=C1c2ccccc2C(=O)c2sc(Nc3cccc(Cl)c3)nc21	-93.9% (active)	6.87% (active)	-89.9% (active)	-8.62% (active)	-11.5% (active)	-7.47% (active)	66.2% (inactive)	-91.5% (active)	-74.9% (active)	-89.1% (active)	-67.3% (active)	76.1% (inactive)	-85.2% (active)	42.8% (inactive)	-47.3% (active)	3.03% (active)	-82.6% (active)	-55.6% (active)	-78.1% (active)	–
CN(C)c1ccc(C(=C2C=CC(=[N+](C)C)C=C2)c2ccc(N(C)C)cc2)cc1 (tested in a mixture with another compound)	-99.4% (active)	-55.3% (active)	-62.7% (active)	-60.9% (active)	-70.1% (active)	-92.2% (active)	-45.1% (active)	-94.2% (active)	-67.4% (active)	-63.2% (active)	-74.7% (active)	-87.3% (active)	-97.3% (active)	-99.1% (active)	-95.8% (active)	–	-99.3% (active)	-64.4% (active)	-87% (active)	-89.2% (active)
CCCCCCCCCCCCCCCC[N+](C)(CCO)Cc1cnc[nH]1 (stereo not given)	-32% (active)	-61.6% (active)	-3.54% (active)	-54.9% (active)	-44.7% (active)	-66.1% (active)	-31.7% (active)	-54.3% (active)	-34.5% (active)	-41.9% (active)	23.5% (inactive)	-58.8% (active)	-86.6% (active)	-98.8% (active)	-86.5% (active)	–	-99.8% (active)	-76.4% (active)	–	–
CC(C)c1ccc2nc3ccc(C(=O)NCCN4CCN(c5ccccc5)CC4)cn3c(=O)c2c1	80% (inactive)	45.1% (inactive)	48.3% (inactive)	59.3% (inactive)	3.14% (active)	72.9% (inactive)	23.1% (inactive)	40.8% (inactive)	60.2% (inactive)	63.8% (inactive)	44.5% (inactive)	38.8% (inactive)	60.4% (inactive)	78.8% (inactive)	38.2% (inactive)	–	-25.3% (active)	62% (inactive)	69.7% (inactive)	56.1% (inactive)
